PubChem BioAssay (Tox21)
Inconclusive results are not listed. Activity calls are given as the source filed them. Unless noted, calls come from the whole dose curve; as a rule, active = well fitted curve in the direction sought with a large enough effect in the repeat runs; inconclusive = weak or mixed curves; inactive = no such curve, though single readings can be large; an effect the other way counts as inactive or inconclusive.

Legend:
[1] = target: Peroxisome proliferator-activated receptor gamma (Homo sapiens) (UniProt P37231); test: qHTS assay to identify small molecule antagonists of the peroxisome proliferator-activated receptor gamma (PPARg) signaling pathway (AID 743191; calls by dose curve; note: series mostly up to about 63 µM; nearly all actives have a fitted effect of over 30% in size)
How it was run: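 Beta-lactamase reporter under UAS control in HEK293H PPARg-bla cells; compound treatment 17 h at 37C. Read-out: fluorescence intensity after 1 h room-temperature incubation with LiveBLAzer B/G FRET substrate.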

[2] = qHTS assay to identify small molecule antagonists of the peroxisome proliferator-activated receptor gamma (PPARg) signaling pathway - cell viability counter screen (AID 743194); note: nearly all actives have a fitted effect of over 55% in size
How it was run: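 Viability was measured as CellTiter-Glo luminescence in GeneBLAzer PPARg UAS-bla HEK293H cells. These cells had been exposed 17 h at 37 C to compounds together with rosiglitazone at 50 nM final, with the beta-lactamase readout taken in the same wells.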

[3] = qHTS assay for small molecule agonists of the antioxidant response element (ARE) signaling pathway (AID 743202; active = well fitted activation curve with a large enough effect in the signal ratio in the repeat runs, not every such curve was filed as active; the % refers to the signal ratio)
How it was run: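 An ARE-responsive beta-lactamase gene stably integrated in HepG2 cells serves as reporter. After 5 h plating and 16 h compound incubation at 37 C, fluorescence of the B/G FRET substrate was measured.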

[4] = qHTS assay for small molecule agonists of the antioxidant response element (ARE) signaling pathway - cell viability counter screen (AID 743203; calls by dose curve; note: nearly all actives have a fitted effect of over 55% in size)
How it was run: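 HepG2 cells carrying ARE-driven beta-lactamase; 2,000 cells/well; 5 hrs plating; compound pinned from DMSO; 16 hrs 37C/5% CO2; CellTiter-Glo added; 30 min RT; luminescence.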

[5] = qHTS assay to identify small molecule agonists of the peroxisome proliferator-activated receptor delta (PPARd) signaling pathway - cell viability counter screen (AID 743211); note: nearly all actives have a fitted effect of over 55% in size
How it was run: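 HEK293H PPARd-bla, 3000 cells/well; 5 h preincubation 37C/5% CO2; cpd in DMSO, 17 h 37C; B/G FRET substrate 2 h RT; CellTiter-Glo 30 min RT, luminescence.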

[6] = qHTS assay to identify small molecule antagonists of the peroxisome proliferator-activated receptor delta (PPARd) signaling pathway - cell viability counter screen (AID 743213); note: nearly all actives have a fitted effect of over 50% in size
How it was run: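 Agonist-stimulated (L165041, 300 nM final) HEK293H PPARd UAS-bla cells are exposed to compounds for 17 h at 37 C, and ATP-based luminescence (CellTiter-Glo) from the same wells reports cytotoxicity.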

[7] = qHTS assay to identify small molecule agonists of the farnesoid-X-receptor (FXR) signaling pathway - cell viability counter screen (AID 743218); note: nearly all actives have a fitted effect of over 45% in size
How it was run: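 HEK 293T FXR-bla cells; 5 h pre-incubation, 16 h compound exposure at 37 C; LiveBLAzer substrate 2 h RT, then CellTiter-Glo 30 min RT, luminescence.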

[8] = qHTS assay to identify small molecule antagonists of the farnesoid-X-receptor (FXR) signaling pathway - cell viability counter screen (AID 743221; active = well fitted cell-killing curve with a large enough effect in the repeat runs, not every such curve was filed as active; note: nearly all actives have a fitted effect of over 50% in size)
How it was run: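 Luminescence from CellTiter-Glo measures cytotoxicity in GeneBLAzer FXR-UAS-bla HEK 293T cells. Cells were exposed to compounds with 50 uM chenodeoxycholic acid (final) for 16 h at 37 C, in wells also used for the reporter readout.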

[9] = target: Vitamin D3 receptor (Homo sapiens) (UniProt P11473); test: qHTS assay to identify small molecule agonists of the vitamin D receptor (VDR) signaling pathway (AID 743222; calls by dose curve)
How it was run: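 VDR-bla cells, 2,000/well; 4 h preincubation 37C; cpd (DMSO) 16 h; LiveBLAzer B/G substrate 2 h RT; fluorescence intensity read.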

[10] = target: Vitamin D3 receptor (Homo sapiens) (UniProt P11473); test: qHTS assay to identify small molecule antagonists of the vitamin D receptor (VDR) signaling pathway (AID 743223; active = well fitted inhibition curve with a large enough effect in the signal ratio in the repeat runs, not every such curve was filed as active; the % refers to the signal ratio)
How it was run: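 Antagonist mode uses 1alpha,25-dihydroxyvitamin D3 at 3 nM final as stimulus. VDR-bla cells receive compounds in DMSO, incubate 16 h at 37C, then a beta-lactamase FRET substrate for 2 h at room temperature before fluorescence measurement.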

[11] = qHTS assay to identify small molecule agonists of the vitamin D receptor (VDR) signaling pathway - cell viability counter screen (AID 743224); note: series mostly up to about 63 µM; nearly all actives have a fitted effect of over 50% in size
How it was run: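 Luminescence from CellTiter-Glo, read after 30 min at room temperature, reports viability of VDR-bla cells treated with compounds for 16 h at 37C in the wells used for the beta-lactamase FRET read.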

[12] = target: Peroxisome proliferator-activated receptor gamma (Homo sapiens) (UniProt P37231); test: qHTS assay to identify small molecule agonists of the peroxisome proliferator-activated receptor gamma (PPARg) signaling pathway (AID 743094; active = well fitted activation curve with a large enough effect in the signal ratio in the repeat runs, not every such curve was filed as active; the % refers to the signal ratio)
How it was run: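 Beta-lactamase FRET fluorescence was the read-out after a 1 h room-temperature substrate step, following 17 h compound treatment at 37C of HEK293H cells expressing a UAS-driven bla reporter responsive to PPARg.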

[13] = qHTS assay for small molecule activators of the heat shock response signaling pathway - cell viability counter screen (AID 743209); note: nearly all actives have a fitted effect of over 50% in size
How it was run: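 Luminescence from CellTiter-Glo, added after the beta-lactamase FRET read, gave the viability signal. Cells were HSE-bla HeLa treated with DMSO-dissolved compounds for 5 h at 37 C following overnight plating.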

[14] = target: Peroxisome proliferator-activated receptor delta (Homo sapiens) (UniProt Q03181); test: qHTS assay to identify small molecule agonists of the peroxisome proliferator-activated receptor delta (PPARd) signaling pathway (AID 743212; calls by dose curve)
How it was run: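 HEK293H UAS-bla reporter cells, human PPARd system; compounds delivered in DMSO after 5 h plating, then at 37 C. Beta-lactamase FRET read, 2 h RT substrate step.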

[15] = target: Peroxisome proliferator-activated receptor delta (Homo sapiens) (UniProt Q03181); test: qHTS assay to identify small molecule antagonists of the peroxisome proliferator-activated receptor delta (PPARd) signaling pathway (AID 743215; active = well fitted inhibition curve with a large enough effect in the signal ratio in the repeat runs, not every such curve was filed as active; the % refers to the signal ratio; note: series mostly up to about 62 µM)
How it was run: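 Read-out is beta-lactamase FRET fluorescence, measured 2 h after substrate addition at room temperature. Beforehand, UAS-bla HEK293H cells carrying the PPARd reporter were exposed to compounds with L165041 at 300 nM final for 17 h at 37 C.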

[16] = qHTS assay to identify small molecule that activate the aryl hydrocarbon receptor (AhR) signaling pathway - cell viability counter screen (AID 743086);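 note: HepG2 liver cells carrying the AhR DRE luciferase reporter; series mostly up to about 70 µM; nearly all actives have a fitted effect of over 45% in size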
How it was run: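 Cytotoxicity counter screen: CellTiter-Fluor signal (30 min, 37 C) in 4000 HepG2 cells/well carrying the DRE-luciferase reporter, following 24 h compound exposure at 37 C.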

[17] = qHTS assay for small molecule activators of the heat shock response signaling pathway (AID 743210; active = well fitted activation curve with a large enough effect in the signal ratio in the repeat runs, with a control signal flat, not every such curve was filed as active; the % refers to the signal ratio;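 note: HeLa cells with beta-lactamase reporter driven by heat shock elements; series mostly up to about 63 µM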)
How it was run: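 In HSE-bla HeLa cells, 5 h compound incubation (37 C) precedes addition of LiveBLAzer B/G substrate; after 2.5 h at room temperature, fluorescence intensity indicates reporter induction.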

[18] = target: Bile acid receptor (Homo sapiens) (UniProt Q96RI1); test: qHTS assay to identify small molecule antagonists of the farnesoid-X-receptor (FXR) signaling pathway (AID 743217; active = well fitted inhibition curve with a large enough effect in the signal ratio in the repeat runs, not every such curve was filed as active; the % refers to the signal ratio)
How it was run: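 HEK 293T FXR-UAS-bla, 5000 cells/well; compound + CDCA 50 uM final; 16 h, 37 °C; B/G FRET substrate 2 h RT; fluorescence.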

[19] = target: Bile acid receptor (Homo sapiens) (UniProt Q96RI1); test: qHTS assay to identify small molecule agonists of the farnesoid-X-receptor (FXR) signaling pathway (AID 743220; active = well fitted activation curve with a large enough effect in the signal ratio in the repeat runs, not every such curve was filed as active; the % refers to the signal ratio)
How it was run: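 Beta-lactamase reporter under UAS control in GeneBLAzer FXR HEK 293T cells (5000/well) measured with LiveBLAzer FRET substrate after 2 h at room temperature. Compound exposure lasted 16 h at 37C.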
% is set by controls: 0 for no effect and ±100 for the full control effect.

Vitamin D3 receptor (Homo sapiens), sequence (P11473 whole entry, looked up): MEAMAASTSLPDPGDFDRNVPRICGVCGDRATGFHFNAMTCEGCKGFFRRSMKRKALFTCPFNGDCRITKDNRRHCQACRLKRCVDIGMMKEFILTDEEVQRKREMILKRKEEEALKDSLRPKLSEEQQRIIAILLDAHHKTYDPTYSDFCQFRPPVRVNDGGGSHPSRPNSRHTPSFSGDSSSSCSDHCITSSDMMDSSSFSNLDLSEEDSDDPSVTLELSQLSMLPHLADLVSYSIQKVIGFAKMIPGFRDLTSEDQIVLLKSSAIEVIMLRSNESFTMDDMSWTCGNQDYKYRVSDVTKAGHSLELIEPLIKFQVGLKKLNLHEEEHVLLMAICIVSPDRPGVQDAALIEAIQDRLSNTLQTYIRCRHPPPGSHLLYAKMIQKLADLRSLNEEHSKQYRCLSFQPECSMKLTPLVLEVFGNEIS
Peroxisome proliferator-activated receptor gamma (Homo sapiens), sequence (P37231 whole entry, looked up): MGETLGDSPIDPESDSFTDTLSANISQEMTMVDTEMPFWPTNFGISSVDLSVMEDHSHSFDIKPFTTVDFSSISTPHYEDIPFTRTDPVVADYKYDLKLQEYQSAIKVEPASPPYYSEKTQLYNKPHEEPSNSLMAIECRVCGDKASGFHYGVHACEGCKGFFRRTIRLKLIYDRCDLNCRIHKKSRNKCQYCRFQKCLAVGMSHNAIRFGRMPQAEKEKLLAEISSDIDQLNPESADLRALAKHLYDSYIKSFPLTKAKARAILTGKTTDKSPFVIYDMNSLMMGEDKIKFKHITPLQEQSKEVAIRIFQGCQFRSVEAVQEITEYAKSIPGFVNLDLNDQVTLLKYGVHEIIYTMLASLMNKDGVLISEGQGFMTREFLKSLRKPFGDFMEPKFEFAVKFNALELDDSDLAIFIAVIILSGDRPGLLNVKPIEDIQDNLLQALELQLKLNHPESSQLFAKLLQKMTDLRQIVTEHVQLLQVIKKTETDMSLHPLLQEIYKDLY
Peroxisome proliferator-activated receptor delta (Homo sapiens), sequence (Q03181 whole entry, looked up): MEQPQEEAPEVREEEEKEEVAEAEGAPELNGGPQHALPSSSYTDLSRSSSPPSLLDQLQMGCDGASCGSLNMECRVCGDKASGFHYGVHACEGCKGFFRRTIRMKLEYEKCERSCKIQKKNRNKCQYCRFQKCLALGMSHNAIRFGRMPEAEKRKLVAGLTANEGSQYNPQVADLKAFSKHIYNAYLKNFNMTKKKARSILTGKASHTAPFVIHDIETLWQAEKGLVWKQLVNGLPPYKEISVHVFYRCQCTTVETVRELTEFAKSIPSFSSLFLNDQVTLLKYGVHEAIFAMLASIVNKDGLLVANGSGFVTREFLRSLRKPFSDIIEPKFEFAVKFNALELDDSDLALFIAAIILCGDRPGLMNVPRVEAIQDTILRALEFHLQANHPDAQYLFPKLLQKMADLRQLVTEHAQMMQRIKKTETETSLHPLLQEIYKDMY
Bile acid receptor (Homo sapiens), sequence (Q96RI1 whole entry, looked up): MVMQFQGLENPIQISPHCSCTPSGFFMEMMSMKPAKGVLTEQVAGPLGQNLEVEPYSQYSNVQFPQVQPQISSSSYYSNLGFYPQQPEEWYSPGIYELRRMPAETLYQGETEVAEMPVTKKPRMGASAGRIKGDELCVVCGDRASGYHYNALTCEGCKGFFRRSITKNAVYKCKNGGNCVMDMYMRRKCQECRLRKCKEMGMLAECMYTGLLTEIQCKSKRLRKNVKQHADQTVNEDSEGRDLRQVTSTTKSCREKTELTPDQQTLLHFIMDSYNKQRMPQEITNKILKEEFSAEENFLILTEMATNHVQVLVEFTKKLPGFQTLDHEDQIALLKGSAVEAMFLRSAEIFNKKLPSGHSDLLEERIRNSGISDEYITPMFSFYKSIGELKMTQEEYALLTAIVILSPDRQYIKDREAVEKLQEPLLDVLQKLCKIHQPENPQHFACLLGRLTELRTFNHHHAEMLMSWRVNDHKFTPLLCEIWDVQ

CCOc1ncc(F)c(=O)[nH]1
inactive: Potency [1] | Potency [2] | Potency [3] | Potency [4] | Potency [5] | Potency [6] | Potency [7] | Potency [8] | outcome [9] | outcome [10] | Potency [11]

CCC(Cl)CC(Cl)C(Cl)C(Cl)C(Cl)C(C)Cl (stereo not given)
inactive: outcome [12] | ratio activity, negative = inhibition [1] -28.9% [at 13.2 µM] | activity change, negative = cytotoxicity [2] -22.8% [at 13.2 µM] | activation [3] 7.21% [at 18.1 µM] | viability change, negative = cytotoxic [4] -17% [at 18.1 µM] | activity change, negative = cytotoxicity [13] 2.25% [at 13.2 µM] | activity change, negative = cytotoxicity [5] -18.5% [at 13.2 µM] | activation [14] -9.79% [at 13.2 µM] | ratio activity, negative = inhibition [15] -24% [at 13.7 µM] | activity change, negative = cytotoxicity [8] -0.0192% [at 13.2 µM] | activity change, negative = cytotoxicity [11] -2.44% [at 13.2 µM]

CCCCCCC(O)CCCCCCCCCCC(=O)OC (stereo not given)
inactive: Potency [16] | Potency [3] | Potency [4] | Potency [13] | Potency [5] | outcome [14] | Potency [6] | Potency [15] | Potency [7] | outcome [9] | outcome [10] | Potency [11]

O=C(Nc1ccc(C(=O)O)c(O)c1)c1ccccc1
inactive: Potency [16] | outcome [12] | Potency [2] | Potency [3] | Potency [4] | Potency [13] | Potency [17] | Potency [5] | outcome [14] | Potency [6] | Potency [15] | Potency [7] | outcome [9] | outcome [10] | Potency [11]

Cc1ccc(Nc2c(F)cccc2Cl)c(CC(=O)O)c1
inactive: Potency [16] | Potency [2] | Potency [4] | Potency [17] | Potency [5] | outcome [14] | outcome [18] | Potency [7] | Potency [19] | Potency [8] | Potency [11]

CCCOC(=O)c1c(Cl)c(Cl)c(Cl)c(Cl)c1C(=O)OCCC
inactive: Potency [16] | outcome [12] | Potency [4] | Potency [13] | Potency [17] | Potency [5] | outcome [14] | Potency [6] | Potency [15] | Potency [8] | outcome [9] | outcome [10] | Potency [11]

Cc1cc(CCCOc2c(C)cc(-c3noc(C(F)(F)F)n3)cc2C)on1
inactive: Potency [1] | Potency [2] | Potency [4] | Potency [17] | Potency [5] | Potency [6] | Potency [7] | Potency [8] | outcome [9] | outcome [10] | Potency [11]

CCNc1nc(N)nc(Cl)n1
inactive: Potency [16] | Potency [2] | Potency [3] | Potency [4] | Potency [17] | Potency [5] | outcome [14] | Potency [15] | Potency [7] | outcome [9] | Potency [11]

CCOC(=O)c1c(N)sc2c1CCN(Cc1ccccc1)C2
inactive: outcome [12] | Potency [1] | Potency [2] | Potency [4] | Potency [13] | Potency [17] | Potency [7] | Potency [8] | outcome [10] | Potency [11]
